Laboratory results reported in ChEMBL document CHEMBL2218924, “A broad activity screen in support of a chemogenomic map for kinase signalling research and drug discovery” (Biochem J, 2013).

target: Ribosomal protein S6 kinase alpha-2 (Homo sapiens) (UniProt Q15349); settings: at 10 µM
Sequence (Q15349 whole entry): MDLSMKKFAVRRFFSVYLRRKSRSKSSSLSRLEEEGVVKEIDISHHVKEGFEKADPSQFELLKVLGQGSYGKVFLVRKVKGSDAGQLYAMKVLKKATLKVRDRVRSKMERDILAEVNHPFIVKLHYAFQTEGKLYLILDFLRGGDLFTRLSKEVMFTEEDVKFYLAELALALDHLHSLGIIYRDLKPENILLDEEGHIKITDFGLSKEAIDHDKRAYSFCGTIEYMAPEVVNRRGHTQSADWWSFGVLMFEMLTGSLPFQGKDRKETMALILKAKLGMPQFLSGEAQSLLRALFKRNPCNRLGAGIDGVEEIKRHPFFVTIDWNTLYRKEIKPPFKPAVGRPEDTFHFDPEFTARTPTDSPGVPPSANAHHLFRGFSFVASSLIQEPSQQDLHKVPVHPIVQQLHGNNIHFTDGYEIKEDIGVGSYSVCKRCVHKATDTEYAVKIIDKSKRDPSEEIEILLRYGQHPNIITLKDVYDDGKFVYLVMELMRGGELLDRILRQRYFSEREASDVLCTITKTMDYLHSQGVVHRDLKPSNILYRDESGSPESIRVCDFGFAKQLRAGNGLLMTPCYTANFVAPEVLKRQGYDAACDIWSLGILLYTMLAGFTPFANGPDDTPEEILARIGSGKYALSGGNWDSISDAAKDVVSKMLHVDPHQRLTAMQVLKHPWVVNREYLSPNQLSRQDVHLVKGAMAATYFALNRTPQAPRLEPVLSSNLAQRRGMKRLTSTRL

Q: `CCCCc1c(-c2ccc(O)cc2)[nH]c2nccnc12` was tested. Which residual activity did it give?
A: 44%

Q: With `O=C1Nc2ccccc2/C1=C\c1c(Cl)[nH]c2ccccc12` as the molecule, how does the residual activity read?
A: 44%

Q: Which residual activity does the source give for `CCOC(=O)c1c(C)[nH]c(/C=C2\C(=O)Nc3ccccc32)c1C` here?
A: 77%

Q: How did the residual activity turn out when `NCCNc1ncc(C(N)=O)c(Nc2cccc(C(F)(F)F)c2)n1` was run?
A: 29%

Q: For `CCOc1nc(NC(=O)Cc2cc(OC)ccc2OC)cc(N)c1C#N`, which residual activity is on record?
A: 71%

Q: `Cn1sc(=O)n(Cc2ccccc2)c1=O` was tested. Which residual activity did it give?
A: 97%

Q: `Nc1ncnc2c1cnn2-c1ccccc1` was tested. Which residual activity did it give?
A: 84%

Q: With `O=C1Cc2c([nH]c3ccc(Br)cc23)-c2ccccc2N1` as the molecule, how does the residual activity read?
A: 9%

Q: Which residual activity does the source give for `CN([C@@H](Cc1ccc(OS(=O)(=O)c2cccc3cnccc23)cc1)C(=O)N1CCN(c2ccccc2)CC1)S(=O)(=O)c1cccc2cnccc12` here?
A: 99%

Q: For `CCN1/C(=C/C(C)=O)Sc2ccc(OC)cc21`, which residual activity is on record?
A: 57%

Q: `COc1cc2ncnc(Nc3cccc(Cl)c3)c2cc1OC` was tested. Which residual activity did it give?
A: 47%

Q: With `Nc1nccc(-c2c(-c3ccc(F)cc3)ncn2C2CCNCC2)n1` as the molecule, how does the residual activity read?
A: 50%

Q: For `CC(C)(C)c1nc2c3ccc(F)cc3c3c(=O)[nH]ccc3c2[nH]1`, which residual activity is on record?
A: 7%

Q: With `O=C1Cc2c([nH]c3ccc([N+](=O)[O-])cc23)-c2ccccc2N1` as the molecule, how does the residual activity read?
A: 22%
